Source: PubChem BioAssay (NCI)
This is part of a sample that, as a whole, favours compounds with a hit. Of some 83,000 tested, about 20% had one in any assay.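 Activity criterion: percent growth below 10, measured after cells in 96-well plates were exposed to a single compound concentration for 48 hours.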 Activity calls are given as the source filed them.

Columns and labels:
Assay in all cases: NCI-60 one-dose screen, 48 h (100 = growth as untreated, 0 = no growth, -100 = all killed)
Settings in all cases: 10 µM unless noted
DU-145 prostate = tested on: DU-145 prostate
K-562 leukemia = tested on: K-562 leukemia
MALME-3M melanoma = tested on: MALME-3M melanoma
MDA-MB-231 breast = tested on: MDA-MB-231 breast
RXF 393 renal = tested on: RXF 393 renal
SF-268 CNS = tested on: SF-268 CNS
SF-295 CNS = tested on: SF-295 CNS
SF-539 CNS = tested on: SF-539 CNS
UACC-257 melanoma = tested on: UACC-257 melanoma
M14 melanoma = tested on: M14 melanoma
HCT-15 colon = tested on: HCT-15 colon
HT29 colon = tested on: HT29 colon
SNB-75 CNS = tested on: SNB-75 CNS
SNB-19 CNS = tested on: SNB-19 CNS
U251 CNS = tested on: U251 CNS
PC-3 prostate = tested on: PC-3 prostate
UACC-62 melanoma = tested on: UACC-62 melanoma
LOX IMVI melanoma = tested on: LOX IMVI melanoma
SK-MEL-28 melanoma = tested on: SK-MEL-28 melanoma
SK-MEL-5 melanoma = tested on: SK-MEL-5 melanoma

Measured: growth

CN1CCN(C(=S)SCCCCOc2cc(=O)oc3ccccc23)CC1
inactive: DU-145 prostate 90.6% | K-562 leukemia 64.3% | MALME-3M melanoma 93.3% | MDA-MB-231 breast 89.1% | RXF 393 renal 99.5% | SF-268 CNS 87.7% | SF-295 CNS 77.7% | SF-539 CNS 98.9% | UACC-257 melanoma 85% | M14 melanoma 103% | HCT-15 colon 88.3% | HT29 colon 78.5% | SNB-75 CNS 93.8% | SNB-19 CNS 94.7% | U251 CNS 87% | PC-3 prostate 72.7% | UACC-62 melanoma 73.9% | LOX IMVI melanoma 93.9% | SK-MEL-28 melanoma 109%

c1ccc(CCNc2c3ccccc3nc3ccccc23)cc1
inactive: DU-145 prostate 37.9% | K-562 leukemia 25% | MALME-3M melanoma 57.1% | MDA-MB-231 breast 43.3% | RXF 393 renal 35.3% | SF-268 CNS 66.5% | SF-295 CNS 34.9% | SF-539 CNS 28.1% | UACC-257 melanoma 55.2% | M14 melanoma 42.7% | HCT-15 colon 23.3% | HT29 colon 22.1% | SNB-75 CNS 67.6% | SNB-19 CNS 39.5% | U251 CNS 41.1% | PC-3 prostate 35.7% | UACC-62 melanoma 53.2% | LOX IMVI melanoma 17.6% | SK-MEL-28 melanoma 67.7%

COC1=C(C)C(=O)N2[C@@H]1[C@H](c1ccccc1)OC21C=CC(=O)C=C1
active: DU-145 prostate 4.7% | K-562 leukemia 6.14% | MALME-3M melanoma -12.3% | RXF 393 renal -69.2% | SF-268 CNS 1.71% | SF-539 CNS -69% | UACC-257 melanoma -12.8% | M14 melanoma -43.8% | HCT-15 colon -27.3% | HT29 colon -12.6% | PC-3 prostate -5.32% | UACC-62 melanoma -55.2% | LOX IMVI melanoma -61.6% | SK-MEL-28 melanoma -14.4%
inactive: MDA-MB-231 breast 11.9% | SF-295 CNS 90.3% | SNB-75 CNS 52.7% | SNB-19 CNS 64.9% | U251 CNS 26.2%

O=C(CSc1nnc(-c2cc(-c3ccccc3)nc3ccccc23)n1-c1ccccc1)Nc1ccc(C(=O)/C=C/c2ccc(Cl)cc2)cc1
inactive: DU-145 prostate 94.6% | K-562 leukemia 65.8% | MALME-3M melanoma 99.5% | MDA-MB-231 breast 78.5% | RXF 393 renal 103% | SF-268 CNS 94.4% | SF-295 CNS 97.9% | SF-539 CNS 96.7% | UACC-257 melanoma 103% | M14 melanoma 92.6% | HCT-15 colon 73.5% | HT29 colon 76.2% | SNB-75 CNS 97.3% | SNB-19 CNS 101% | U251 CNS 93.9% | PC-3 prostate 81% | UACC-62 melanoma 67.9% | LOX IMVI melanoma 94.3% | SK-MEL-28 melanoma 99.8%

CCS/C(Nc1ccccc1)=C(\C#N)C(=O)Nc1ccc(OC)cc1
inactive: DU-145 prostate 33.8% | MALME-3M melanoma 55.6% | MDA-MB-231 breast 44.5% | RXF 393 renal 39.5% | SF-268 CNS 39.1% | SF-295 CNS 32.6% | SF-539 CNS 29.1% | UACC-257 melanoma 58.4% | M14 melanoma 15.2% | HCT-15 colon 16.9% | SNB-75 CNS 18.2% | U251 CNS 16.6% | PC-3 prostate 47.9% | SK-MEL-5 melanoma 17.8% | UACC-62 melanoma 27.2% | LOX IMVI melanoma 36.6% | SK-MEL-28 melanoma 58.9%
active: K-562 leukemia 7.34% | HT29 colon 6.46%

CN(Cc1cnc2nc(N)nc(N)c2n1)c1ccc(C(=O)NC(CCC(=O)O)C(=O)O)cc1Br (centres undefined)
active: SF-539 CNS 6.95%
inactive: DU-145 prostate 25.2% | K-562 leukemia 31.1% | MALME-3M melanoma 98.1% | MDA-MB-231 breast 60.2% | RXF 393 renal 58.6% | SF-268 CNS 34.4% | SF-295 CNS 27% | UACC-257 melanoma 59.4% | M14 melanoma 30.9% | HCT-15 colon 34.9% | HT29 colon 21.2% | SNB-75 CNS 54.5% | SNB-19 CNS 45.4% | U251 CNS 43% | PC-3 prostate 56.9% | UACC-62 melanoma 30.9% | LOX IMVI melanoma 17.7% | SK-MEL-28 melanoma 50%

O=C1/C(=C/c2ccccn2)NC(=S)N1c1ccccc1Cl
inactive: DU-145 prostate 54.1% | K-562 leukemia 39.7% | MALME-3M melanoma 67.7% | MDA-MB-231 breast 36.4% | SF-268 CNS 83.5% | SF-295 CNS 55.9% | SF-539 CNS 67.3% | UACC-257 melanoma 74.5% | M14 melanoma 42.3% | HCT-15 colon 38.2% | HT29 colon 71.1% | SNB-75 CNS 82% | SNB-19 CNS 58.6% | U251 CNS 34.6% | PC-3 prostate 52.2% | UACC-62 melanoma 66.7% | LOX IMVI melanoma 12.1% | SK-MEL-28 melanoma 74%
active: RXF 393 renal -7.86%

COc1ccc(/C=C(/c2ccccc2)[N+](=O)[O-])c(OC)c1
inactive: DU-145 prostate 38.6% | MDA-MB-231 breast 12.1% | SF-268 CNS 14.3% | UACC-257 melanoma 10.4% | SNB-75 CNS 53.3%
active: K-562 leukemia 6.07% | MALME-3M melanoma -27% | RXF 393 renal -67.8% | SF-295 CNS 9.19% | SF-539 CNS -48.5% | M14 melanoma 5.14% | HCT-15 colon -36.4% | HT29 colon -19.2% | SNB-19 CNS -9.71% | U251 CNS -59.8% | PC-3 prostate -20.6% | UACC-62 melanoma -53.9% | LOX IMVI melanoma -83.5% | SK-MEL-28 melanoma -25.3%

CC1(C)CC[C@]2(C(=O)N[C@H](CO)Cc3ccccc3)CC[C@]3(C)C(=CC[C@@H]4[C@@]5(C)CCCNC(C)(C)[C@@H]5CC[C@]43C)[C@@H]2C1
active: K-562 leukemia 1.94%
inactive: DU-145 prostate 93.7% | MALME-3M melanoma 106% | MDA-MB-231 breast 70.1% | RXF 393 renal 78.4% | SF-268 CNS 85.7% | SF-295 CNS 102% | SF-539 CNS 90.4% | UACC-257 melanoma 106% | M14 melanoma 71.4% | HCT-15 colon 60.5% | HT29 colon 10.6% | SNB-75 CNS 87.1% | SNB-19 CNS 84.8% | U251 CNS 68.9% | PC-3 prostate 25.7% | UACC-62 melanoma 78.5% | LOX IMVI melanoma 69.6% | SK-MEL-28 melanoma 106%

COc1cc(OC)cc(-c2ccc(-c3ccc(C(=N)N)o3)o2)c1
active: K-562 leukemia 4.64% | MDA-MB-231 breast 0.981% | HCT-15 colon -6.9% | HT29 colon 8.19% | U251 CNS 8.25% | UACC-62 melanoma -3.63% | LOX IMVI melanoma -64.1%
inactive: DU-145 prostate 60.2% | MALME-3M melanoma 71.3% | RXF 393 renal 58.2% | SF-268 CNS 62.6% | SF-295 CNS 86.3% | SF-539 CNS 73.1% | UACC-257 melanoma 45.4% | M14 melanoma 25.1% | SNB-75 CNS 87.6% | SNB-19 CNS 51.3% | PC-3 prostate 71.2% | SK-MEL-28 melanoma 87.8%

COC(=O)CCC/C=C\C[C@H]1C=CC(=O)/C1=C/C[C@@H](O)C/C=C\CC(F)(F)F
active: K-562 leukemia 6.69% | MDA-MB-231 breast 8.26% | RXF 393 renal -5.41% | SF-295 CNS -1.18% | UACC-257 melanoma -15.6% | M14 melanoma -16.8% | HCT-15 colon -18.5% | HT29 colon -42.6% | U251 CNS -69.1% | PC-3 prostate -16.2% | UACC-62 melanoma -37.2% | LOX IMVI melanoma -82.7% | SK-MEL-28 melanoma -25.5%
inactive: DU-145 prostate 24.9% | MALME-3M melanoma 10.2% | SF-268 CNS 17.6% | SF-539 CNS 17.8% | SNB-75 CNS 68.3% | SNB-19 CNS 33.7%

Cc1nc2sc(C(=O)Nc3cccc(Br)c3C)c(N)c2cc1C(O)c1ccccc1 (centres undefined)
active: DU-145 prostate 6.13% | K-562 leukemia 6.3% | MDA-MB-231 breast 3.16% | SF-539 CNS 1.41% | M14 melanoma 9.77% | HT29 colon 9.11% | U251 CNS 2.74% | SK-MEL-5 melanoma -50.9%
inactive: MALME-3M melanoma 56.9% | RXF 393 renal 37.9% | SF-268 CNS 16.3% | SF-295 CNS 20.5% | UACC-257 melanoma 52% | HCT-15 colon 10.8% | SNB-75 CNS 52.6% | PC-3 prostate 18.3% | UACC-62 melanoma 18.5% | LOX IMVI melanoma 16.3% | SK-MEL-28 melanoma 55.9%

CSC(SC)=C(C#N)c1nc2ccccc2s1
inactive: DU-145 prostate 87.2% | K-562 leukemia 47.4% | MALME-3M melanoma 67.9% | MDA-MB-231 breast 52.9% | RXF 393 renal 95.8% | SF-268 CNS 55.1% | SF-295 CNS 88.2% | SF-539 CNS 60.2% | UACC-257 melanoma 54% | M14 melanoma 48.1% | HCT-15 colon 61.8% | HT29 colon 97.2% | SNB-75 CNS 74.3% | U251 CNS 76.5% | PC-3 prostate 30% | SK-MEL-5 melanoma 27.9% | LOX IMVI melanoma 84.1% | SK-MEL-28 melanoma 38.8%
active: UACC-62 melanoma 9.44%

NC1(CO)COC(c2ccccc2)OC1 (centres undefined)
inactive: DU-145 prostate 115% | K-562 leukemia 89.5% | MALME-3M melanoma 109% | MDA-MB-231 breast 112% | RXF 393 renal 104% | SF-268 CNS 110% | SF-295 CNS 113% | SF-539 CNS 109% | UACC-257 melanoma 98.4% | M14 melanoma 118% | HCT-15 colon 113% | HT29 colon 96.7% | SNB-75 CNS 120% | U251 CNS 97.5% | PC-3 prostate 99% | SK-MEL-5 melanoma 96.1% | UACC-62 melanoma 111% | LOX IMVI melanoma 107% | SK-MEL-28 melanoma 118%

Cc1c2cccnc2c(C)c2c1c1cc(CO)ccc1n2C
active: K-562 leukemia 9.28% | UACC-257 melanoma -1.38% | UACC-62 melanoma -16.6% | LOX IMVI melanoma 8.95%
inactive: DU-145 prostate 25.3% | MALME-3M melanoma 16.8% | MDA-MB-231 breast 19.9% | RXF 393 renal 30.2% | SF-268 CNS 28.8% | SF-295 CNS 24.7% | SF-539 CNS 23.2% | M14 melanoma 29.8% | HCT-15 colon 18.7% | HT29 colon 16% | SNB-75 CNS 45.5% | SNB-19 CNS 21.1% | U251 CNS 14% | PC-3 prostate 31% | SK-MEL-28 melanoma 30.6%

Cc1ccc(-c2csc(NC(=O)c3ccccc3CN3C(=O)c4ccccc4C3=O)n2)cc1
inactive: DU-145 prostate 96.5% | K-562 leukemia 100% | MALME-3M melanoma 93.7% | MDA-MB-231 breast 93.2% | RXF 393 renal 89.8% | SF-268 CNS 86.6% | SF-295 CNS 95.6% | SF-539 CNS 98.4% | UACC-257 melanoma 92.4% | M14 melanoma 106% | HCT-15 colon 90.8% | HT29 colon 97.1% | SNB-75 CNS 87.3% | U251 CNS 95.5% | PC-3 prostate 91.9% | SK-MEL-5 melanoma 95.5% | UACC-62 melanoma 76.6% | LOX IMVI melanoma 99.3% | SK-MEL-28 melanoma 99.9%
